ChEMBL document CHEMBL1961873, “Compounds: GSK PKIS; Assays: Nanosyn kinase panel” (2012)

Columns and labels:
[1] = biological target: CDK3/Cyclin E (Homo sapiens) (UniProt P24864+Q00526); settings: at 1 µM;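 note: each figure is a mean percent inhibition of the CDK3/cyclin E complex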
[2] = biological target: Cyclin-dependent kinase 4 (Homo sapiens) (UniProt P11802); settings: at 0.1 µM
[3] = biological target: Cyclin-dependent kinase 4 (Homo sapiens) (UniProt P11802); settings: at 1 µM
[4] = biological target: Cyclin-dependent kinase 5 (Homo sapiens) (UniProt Q00535); settings: at 0.1 µM
[5] = biological target: Cyclin-dependent kinase 5 (Homo sapiens) (UniProt Q00535); settings: at 1 µM
[6] = biological target: Cyclin-dependent kinase 6 (Homo sapiens) (UniProt Q00534); settings: at 0.1 µM
[7] = biological target: Cyclin-dependent kinase 6 (Homo sapiens) (UniProt Q00534); settings: at 1 µM
[8] = biological target: Dual specificity protein kinase CLK2 (Homo sapiens) (UniProt P49760); settings: at 0.1 µM
[9] = biological target: Dual specificity protein kinase CLK2 (Homo sapiens) (UniProt P49760); settings: at 1 µM
[10] = biological target: Dual specificity protein kinase CLK3 (Homo sapiens) (UniProt P49761); settings: at 0.1 µM
Dual specificity protein kinase CLK3 (Homo sapiens), sequence (P49761 whole entry, looked up): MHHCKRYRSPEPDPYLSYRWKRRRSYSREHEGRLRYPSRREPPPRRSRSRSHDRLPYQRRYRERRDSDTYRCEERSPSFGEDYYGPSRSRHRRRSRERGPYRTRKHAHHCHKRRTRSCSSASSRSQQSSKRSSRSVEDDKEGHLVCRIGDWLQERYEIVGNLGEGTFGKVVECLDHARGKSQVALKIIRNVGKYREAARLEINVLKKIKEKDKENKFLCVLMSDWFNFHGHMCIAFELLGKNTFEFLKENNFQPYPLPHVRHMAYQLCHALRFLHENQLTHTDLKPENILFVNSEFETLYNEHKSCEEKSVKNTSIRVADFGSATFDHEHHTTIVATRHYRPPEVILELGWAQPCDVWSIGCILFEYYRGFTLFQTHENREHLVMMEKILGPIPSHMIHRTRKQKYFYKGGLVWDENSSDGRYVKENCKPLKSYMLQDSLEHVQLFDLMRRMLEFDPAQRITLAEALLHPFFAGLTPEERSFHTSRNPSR

Dual specificity protein kinase CLK2 (Homo sapiens), sequence (P49760 whole entry, looked up): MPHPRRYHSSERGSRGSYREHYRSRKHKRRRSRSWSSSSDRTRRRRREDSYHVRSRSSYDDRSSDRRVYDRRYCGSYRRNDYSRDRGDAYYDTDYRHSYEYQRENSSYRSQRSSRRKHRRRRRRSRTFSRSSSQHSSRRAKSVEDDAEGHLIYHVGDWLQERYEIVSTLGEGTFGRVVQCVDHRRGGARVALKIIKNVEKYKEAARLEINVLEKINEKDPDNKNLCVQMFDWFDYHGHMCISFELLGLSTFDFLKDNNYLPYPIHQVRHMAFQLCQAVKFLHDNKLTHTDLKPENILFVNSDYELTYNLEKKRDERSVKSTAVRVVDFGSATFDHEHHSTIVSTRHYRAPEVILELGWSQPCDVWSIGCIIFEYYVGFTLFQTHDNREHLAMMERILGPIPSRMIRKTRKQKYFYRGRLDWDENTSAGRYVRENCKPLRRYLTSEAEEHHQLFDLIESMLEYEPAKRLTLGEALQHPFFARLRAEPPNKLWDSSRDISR
Cyclin-dependent kinase 6 (Homo sapiens), sequence (Q00534 whole entry): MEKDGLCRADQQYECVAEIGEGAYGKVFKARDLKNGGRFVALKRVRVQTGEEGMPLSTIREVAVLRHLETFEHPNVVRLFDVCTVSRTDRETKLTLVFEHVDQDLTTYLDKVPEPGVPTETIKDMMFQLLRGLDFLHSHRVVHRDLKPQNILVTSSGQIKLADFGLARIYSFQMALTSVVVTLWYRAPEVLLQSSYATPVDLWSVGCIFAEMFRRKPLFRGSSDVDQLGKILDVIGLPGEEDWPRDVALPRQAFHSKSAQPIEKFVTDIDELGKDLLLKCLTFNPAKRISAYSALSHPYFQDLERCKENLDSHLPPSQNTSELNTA
Cyclin-dependent kinase 4 (Homo sapiens), sequence (P11802 whole entry): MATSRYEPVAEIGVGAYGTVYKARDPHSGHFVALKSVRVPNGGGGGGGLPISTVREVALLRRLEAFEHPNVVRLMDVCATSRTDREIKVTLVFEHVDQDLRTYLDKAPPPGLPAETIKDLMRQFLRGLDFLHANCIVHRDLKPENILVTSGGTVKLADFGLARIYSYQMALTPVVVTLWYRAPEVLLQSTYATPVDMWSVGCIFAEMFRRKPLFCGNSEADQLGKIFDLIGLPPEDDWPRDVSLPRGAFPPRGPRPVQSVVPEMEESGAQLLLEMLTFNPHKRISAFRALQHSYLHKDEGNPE
Cyclin-dependent kinase 5 (Homo sapiens), sequence (Q00535 whole entry, looked up): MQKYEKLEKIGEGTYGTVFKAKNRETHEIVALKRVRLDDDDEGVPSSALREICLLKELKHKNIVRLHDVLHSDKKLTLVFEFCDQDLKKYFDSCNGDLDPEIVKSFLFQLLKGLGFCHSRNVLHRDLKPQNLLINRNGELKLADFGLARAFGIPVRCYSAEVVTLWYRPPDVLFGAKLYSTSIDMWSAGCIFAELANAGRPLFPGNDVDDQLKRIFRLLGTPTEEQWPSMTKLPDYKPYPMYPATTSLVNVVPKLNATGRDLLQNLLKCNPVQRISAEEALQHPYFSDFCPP
CDK3/Cyclin E (Homo sapiens), sequence (P24864 whole entry, looked up): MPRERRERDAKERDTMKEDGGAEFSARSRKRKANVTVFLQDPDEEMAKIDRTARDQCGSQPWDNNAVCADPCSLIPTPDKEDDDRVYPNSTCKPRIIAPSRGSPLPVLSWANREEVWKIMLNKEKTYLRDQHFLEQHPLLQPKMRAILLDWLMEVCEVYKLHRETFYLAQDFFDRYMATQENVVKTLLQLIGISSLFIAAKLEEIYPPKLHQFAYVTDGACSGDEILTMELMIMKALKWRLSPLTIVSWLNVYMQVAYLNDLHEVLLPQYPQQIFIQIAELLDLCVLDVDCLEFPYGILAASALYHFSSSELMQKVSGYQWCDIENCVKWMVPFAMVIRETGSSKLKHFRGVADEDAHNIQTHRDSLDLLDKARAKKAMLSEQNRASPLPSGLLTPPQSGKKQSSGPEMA
CDK3/Cyclin E (Homo sapiens), sequence (Q00526 whole entry, looked up): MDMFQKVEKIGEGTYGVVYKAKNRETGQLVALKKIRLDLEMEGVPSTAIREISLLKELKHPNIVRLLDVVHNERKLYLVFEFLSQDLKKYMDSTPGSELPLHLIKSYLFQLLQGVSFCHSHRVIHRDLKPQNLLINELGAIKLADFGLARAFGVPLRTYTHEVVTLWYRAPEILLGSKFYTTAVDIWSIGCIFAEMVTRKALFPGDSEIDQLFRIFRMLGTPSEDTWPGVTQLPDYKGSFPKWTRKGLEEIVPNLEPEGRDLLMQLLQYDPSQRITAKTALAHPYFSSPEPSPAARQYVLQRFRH

Compound | inhibition [1] [%] | inhibition [2] [%] | inhibition [3] [%] | inhibition [4] [%] | inhibition [5] [%] | inhibition [6] [%] | inhibition [7] [%] | inhibition [8] [%] | inhibition [9] [%] | inhibition [10] [%]
Nc1nc(-c2ccc3c(c2)C(=Cc2cc(Br)c(O)c(Br)c2)C(=O)N3)cs1 | -0.65 | -0.86 | 2.39 | 1.35 | 2.98 | -5 | -0.79 | 1.02 | 2.39 | 0.15
O=C1NC(=O)C(c2ccccc2Cl)=C1Nc1cccc(O)c1 | 19.4 | 7.12 | 25.4 | 4.62 | 26.6 | 7.16 | 28.7 | 4.29 | 36.9 | 2.2
Cc1nnc(-c2ccc(C)c(-c3ccc(C(=O)Nc4cccc(C#N)c4)cc3)c2)o1 | -0.82 | 0.95 | 0.68 | 0.65 | 1.71 | 1.26 | 3.14 | 1.15 | -0.94 | 0.91
CS(=O)(=O)CCNCc1nc(-c2ccc3ncnc(Nc4ccc(F)c(Cl)c4)c3c2)cs1 | -2.13 | 0.51 | 0.73 | 0.12 | 0.38 | 6.34 | -1.47 | 0.29 | 2.89 | -0.05
CS(=O)(=O)Nc1ccc(N/C=C2\C(=O)Nc3ccccc32)cc1 | 17.4 | 1.6 | 15 | 6.34 | 39.8 | 12.9 | 59.4 | -0.68 | 3.62 | 0.94
[O-][S+]1CCN(Cc2ccc(-c3ccc4ncnc(Nc5ccc(OCc6ccccc6)c(F)c5)c4c3)o2)CC1 | -0.37 | 1.78 | 2.34 | 0.47 | 0.42 | -2.8 | -0.74 | 1.05 | 0.69 | 0.9
CC1=C(C(=O)Nc2ccc3[nH]ncc3c2)C(c2ccc(Cl)c(Cl)c2)CC(=O)N1 (stereo not drawn) | 0.2 | 0.92 | -0.63 | -0.73 | -0.62 | 2.47 | 0.05 | 0.09 | 4.18 | 0.34
NC(=O)c1cccc(Nc2nccc(Nc3cccc4[nH]ncc34)n2)c1 | 23.7 | -0.82 | 5.05 | 1.84 | 14.1 | 0.2 | 0.3 | 1.19 | 27.8 | 0.15
CC1=C(C(=O)Nc2ccc3[nH]ncc3c2)C(c2ccc3ccccc3c2)CC(=O)N1 (stereo not drawn) | 2.9 | 2.41 | 2.46 | 1.12 | 3.42 | 3.45 | 4.44 | 1.34 | 2.42 | 2.41
COc1cc2ncn(-c3cc(OCc4ccccc4Cl)c(C(N)=O)s3)c2cc1OC | -0.63 | 2.27 | 5.4 | 1.51 | 4.46 | -4.1 | 0.43 | 1.87 | 3.23 | 1.33
CCN1CCC(CC(=O)Nc2n[nH]c3nc(-c4cccs4)c(Br)cc23)CC1 | 9.52 | 5.84 | 37 | 0.96 | 2.52 | 30.9 | 70.8 | -1.44 | 2.75 | 0.48
Nc1ncnc2occ(-c3ccc(NC(=O)Nc4cc(C(F)(F)F)cc(C(F)(F)F)c4)cc3)c12 | 7.22 | 1.55 | 2.23 | 0.25 | 1.52 | -0.28 | 3.73 | 0.31 | 2.87 | 0.61
CNC(=O)c1cncc(/C=C/c2c(Cl)cccc2Cl)c1 | -3.08 | 0.86 | 3.96 | -2.57 | -0.63 | -5.76 | -5.69 | 2.47 | 5.66 | -3.56
CCn1c(-c2nonc2N)nc2cncc(C(=O)N3CCNCC3)c21 | 0.54 | 2.78 | 3.57 | 0.79 | 1.06 | -0.98 | 3.06 | 2.04 | 5.8 | 2.42
CCc1cccc(NC(=O)Nc2ccc(Oc3ccc4nc(NC(=O)OC)[nH]c4c3)cc2)c1 | -1.16 | 0.97 | 1.5 | -0.16 | -0.09 | 7.42 | 1.51 | 0.09 | 1.38 | 0.3
Cc1ccc(NC(=O)c2ccnc(N3CCCC3)c2)cc1-c1ccc(C(=O)NCC2CC2)cc1 | -0.38 | 0.83 | 4.63 | 2.54 | 3.21 | -7.97 | -0.52 | 3.05 | 1.8 | -1.85
CN(C)c1cc2c(Nc3ccc4nc(Cc5ccccc5)[nH]c4c3)ncnc2cn1 | -2.11 | 3.33 | 3.46 | 1.02 | 1.2 | 1.12 | 3.91 | 2.08 | 1.7 | 2.14

Compound | inhibition [1] [%] | inhibition [2] [%] | inhibition [3] [%] | inhibition [4] [%] | inhibition [5] [%] | inhibition [6] [%] | inhibition [7] [%] | inhibition [8] [%] | inhibition [9] [%] | inhibition [10] [%]
O=C1NC(=O)C(c2cccc(Cl)c2)=C1Nc1ccc(O)c(Cl)c1 | 6.94 | 2.23 | 13.9 | 1.36 | 7.25 | -3.15 | 12.6 | 4.59 | 26.1 | -0.5
CCn1c(-c2nonc2N)nc2cnc(Oc3cccc(NC(=O)c4ccc(OCCN5CCOCC5)cc4)c3)cc21 | -2.11 | 3.32 | 2.38 | -0.26 | 0.42 | -1.58 | -0.79 | -0.98 | -0.12 | 0.57
COc1cc2ncn(-c3cc(O[C@@H](C)c4ccccc4Cl)c(C(N)=O)s3)c2cc1OC | -0.13 | 2.39 | 4.14 | 0.19 | 2.21 | -0.46 | 1.56 | 0.33 | 0.86 | 0.71
NS(=O)(=O)c1cccc(-c2ccc3c(NC(=O)C4CC4)n[nH]c3c2)c1 | 1.71 | -1.17 | 1.45 | 0.87 | 1.78 | -1.94 | 6.01 | -0.55 | -0.78 | 0.83
CCn1c(-c2nonc2N)nc2c(C#CC(C)(C)O)nc(CN3CCCC3)cc21 | -0.95 | 1.6 | 2.5 | 1.06 | 2.14 | -8.94 | 0.66 | -0.92 | 1.46 | -1.6
CCn1c(-c2nonc2N)nc2cncc(C(=O)N3CC[C@H](N)C3)c21 | -2.13 | 2.98 | 2.35 | 0.46 | 0.69 | -1.51 | 4.8 | 5.07 | 21.6 | 1.31
COc1cc2c(cc1Nc1nc(N3CCc4ccccc43)c3cc[nH]c3n1)N(C(=O)CN(C)C)CC2 | 1.66 | 2.1 | 3.3 | 0.44 | 0.4 | 0.95 | 1.09 | 7.85 | 44.4 | 0.14
CC1=C(C(=O)Nc2ccc3[nH]ncc3c2)C(c2ccc(F)cc2)NC(=O)N1 (stereo not drawn) | -0.84 | 1.79 | 4.05 | 0.41 | 3.23 | -2.46 | 4.38 | -0.24 | 0.68 | 3.34
Cn1cc(C=C2C(=O)Nc3cccnc32)c2ccccc21 | 3.36 | 4.89 | 11 | 5.57 | 7.28 | 1.04 | 8.56 | 3.28 | 13.7 | 0.62
COc1ccc(-c2nn3ncccc3c2-c2ccnc(Nc3ccc(Cl)c(C(F)(F)F)c3)n2)cc1 | -0.57 | 1.13 | 2.09 | 0.45 | 0.19 | 0.68 | 1.73 | 0.95 | 1.59 | 1.77
COc1cc2ncn(-c3cc(O[C@H](C)c4ccccc4Cl)c(C(N)=O)s3)c2cc1OC | 5.51 | 2.41 | 3.26 | 0.86 | 1.47 | -0.21 | -0.74 | 3.38 | 5.22 | 2.12
Cc1cc(O)cc(C)c1/C=C/c1cncc(-c2nn[nH]n2)c1 | -2.12 | -0.96 | 0 | -3.06 | -3.35 | -6.34 | -0.68 | 2.78 | 1.31 | –
Fc1cccc(COc2ccc(Nc3ncnc4sc(-c5cccs5)cc34)cc2Cl)c1 | 0.05 | 0.35 | 2.13 | 0.55 | 1.81 | -0.81 | 0.5 | 1.58 | 1.69 | 0.66
COc1cc(C)c(NC(=O)CN(C)C)cc1Nc1nc(Nc2cccc(F)c2C(N)=O)c2cc[nH]c2n1 | 0.15 | 0.8 | 1.16 | -0.59 | -1.89 | -0.3 | 3.87 | 45.4 | 88.8 | 1.76
COc1cc(C=NNc2ncnc3c2cnn3-c2ccccc2)ccc1O | 12.7 | 3.09 | 18.6 | 4 | 24.5 | 4.2 | 21.7 | 3.39 | 9.02 | –
O=C1NC(=O)C(c2ccc(Cl)cc2)=C1Nc1ccc(Cl)c(C(=O)O)c1 | 1.13 | 0.08 | -0.02 | 0.36 | 1.75 | 4.89 | 5.18 | -0.15 | 1.55 | 1.39
